This is an account of results in PubChem BioAssay (NCI).

Among the test systems are SN12C renal; UO-31 renal; TK-10 renal; ACHN renal; CAKI-1 renal; A498 renal; CCRF-CEM leukemia; MOLT-4 leukemia; SR leukemia; EKVX NSCLC.
Common to all, as to experiment: NCI-60 one-dose screen, 48 h (100 = growth as untreated, 0 = no growth, -100 = all killed)
Conditions in all cases: 10 µM unless noted

The panel holds about 83,000 compounds, 20% with a hit somewhere; the sample as a whole holds those more often.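 48-hour exposure, single concentration, 96-well plates; percent growth endpoint where 0 means no net growth. Active: below 10.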 Unmarked numbers belong to inactive results. Calls of active or inactive are those of the source.

Turning to `O=C(O)c1ccc(NC(=O)c2cccc(Nc3ccnc(C(F)(F)F)c3)c2)cc1`, the growth is 106% in the experiment with SN12C renal; 82% in the experiment on UO-31 renal; 97.8% in the experiment with TK-10 renal; 103% in the experiment with ACHN renal; 95.1% in the experiment on CAKI-1 renal; 106% in the experiment with A498 renal. The growth in the experiment with CCRF-CEM leukemia is 94.8%; in the experiment on MOLT-4 leukemia, 93.4%; in the experiment on SR leukemia, 86.1%.

On to `O=C(/C=C/c1ccc(O)c(O)c1)N1CCN(c2ccc(Cl)cc2)CC1`, for which the growth in the experiment with SN12C renal is 69.8%; with UO-31 renal it was 24.5%; with TK-10 renal, 49%; in the experiment with ACHN renal, 48.1%; in the experiment with CAKI-1 renal it was 50.5%; with A498 renal, 72.1%. Moreover, the growth in the experiment on CCRF-CEM leukemia was 32.6%; in the experiment on MOLT-4 leukemia, 27.3%; in the experiment with SR leukemia, 26.6%.

For `S=C1SCN(Cc2ccccc2)CN1Cc1ccco1`, the growth was 93.5% with SN12C renal; 78.6% in the experiment on UO-31 renal; 28.7% with TK-10 renal; 107% in the experiment on ACHN renal; 96.7% in the experiment with CAKI-1 renal; 99% with A498 renal. In addition, the results for the growth in the experiment on CCRF-CEM leukemia, in the experiment on MOLT-4 leukemia and in the experiment with SR leukemia were 10.8%, 51.6% and 22%, respectively.

As to `Nc1ccc(C2=NN(c3ccccc3)C(c3ccc(Cl)cc3)C2)cc1` (stereo not drawn), the growth was 76.9% in the experiment with SN12C renal; 55.1% in the experiment on UO-31 renal; 74.2% in the experiment with TK-10 renal; 82.1% in the experiment on ACHN renal; 80.9% in the experiment with CAKI-1 renal; 74.7% in the experiment with A498 renal. Further, the values for the growth in the experiment with CCRF-CEM leukemia, in the experiment on MOLT-4 leukemia and in the experiment with SR leukemia were 64.2%, 62.4% and 2.52% (active), respectively.

Consider `COc1ccc(/C(=C2\O[C@@H]([C@H](O)CO)[C@H]3OC(C)(C)O[C@@H]23)c2cc(OC)c(OC)c(OC)c2)cc1O`, for which the growth is 97% in the experiment with EKVX NSCLC; 90.1% with UO-31 renal; 106% in the experiment on TK-10 renal; 78.5% with ACHN renal; 105% in the experiment on CAKI-1 renal; 95.3% in the experiment with CCRF-CEM leukemia. Besides, the results for the growth with MOLT-4 leukemia and in the experiment on SR leukemia were 78.1% and -13% (active), respectively.

`CCCCC(C#N)C(N)=O` (stereo not drawn): the growth with EKVX NSCLC is 132%; in the experiment on UO-31 renal it was 87.8%; in the experiment on TK-10 renal, 107%; with ACHN renal it was 110%; with A498 renal, 122%; in the experiment with CCRF-CEM leukemia it was 95.8%. In addition, the growth in the experiment with MOLT-4 leukemia is 90.2%; with SR leukemia, 93.8%.

Take `CCOC(Cc1c(N)[nH]c(=S)[nH]c1=O)OCC`: the growth was 110% with SN12C renal; 86% in the experiment with UO-31 renal; 108% in the experiment with TK-10 renal; 94.9% in the experiment with ACHN renal; 104% in the experiment with A498 renal; 88% with MOLT-4 leukemia. The growth in the experiment with SR leukemia is 90.8%.

For the molecule `C[C@]12CC[C@@H]3c4ccc(O)c([N+](=O)[O-])c4CC[C@H]3[C@@H]1CC[C@@H]2NS(=O)(=O)c1cccc(Br)c1`, the growth with SN12C renal was 21.4%; in the experiment on UO-31 renal, 3.61% (active); with TK-10 renal, 42.8%; in the experiment with ACHN renal, 24.4%; with CAKI-1 renal it was 17.8%; with A498 renal, 54.2%. Besides, the figures for the growth in the experiment on MOLT-4 leukemia and with SR leukemia were 18.2% and -12.1% (active), respectively.

`N#CCCN(CCO)c1ccccc1`: the growth was 97.6% with SN12C renal; 89.5% in the experiment with UO-31 renal; 93.7% in the experiment on TK-10 renal; 106% with ACHN renal; 96.4% in the experiment with A498 renal; 90% with MOLT-4 leukemia. For the same molecule, the growth in the experiment on SR leukemia was 86.3%.

Take `Nc1nonc1-c1nc2ccccc2n1CC(=O)Nc1ccc2c(c1)COC2=O`: the growth in the experiment with SN12C renal is 92.2%; in the experiment with UO-31 renal, 60.6%; in the experiment on TK-10 renal, 94.7%; with ACHN renal, 92.2%; in the experiment with CAKI-1 renal it was 74.5%; in the experiment with A498 renal, 63.7%. Besides, the growth in the experiment on MOLT-4 leukemia is 101%.

In the case of `COc1cccc(C2C(C#N)=C(N)Oc3cc(OC)ccc32)c1` (stereo not drawn), the growth in the experiment with SN12C renal was 24.9%; in the experiment with UO-31 renal, 41.6%; with TK-10 renal, 50.6%; with ACHN renal it was 29.7%; with CAKI-1 renal it was 20.6%; in the experiment on CCRF-CEM leukemia, -1.19% (active). For the same molecule, the results for the growth in the experiment on MOLT-4 leukemia and with SR leukemia were 1.42% (active) and -30.3% (active), respectively.

Take `COc1ccc2nc3cc(Cl)ccc3c(N3CCN(c4ccnc(Nc5ccc(F)cc5)n4)CC3)c2c1`: the growth in the experiment on SN12C renal was 71.5%; in the experiment on UO-31 renal it was 56%; with TK-10 renal it was 66.1%; with ACHN renal, 62.5%; with CAKI-1 renal, 72%; in the experiment with CCRF-CEM leukemia, 38.1%. The growth with MOLT-4 leukemia was 20%; in the experiment on SR leukemia, 43.2%.

With `O=C(c1ccccc1)c1ccco1`, the growth is 88.4% in the experiment with SN12C renal; 88.7% in the experiment on UO-31 renal; 96% in the experiment on TK-10 renal; 98.9% in the experiment with ACHN renal; 109% with A498 renal; 93.3% in the experiment with CCRF-CEM leukemia. The values for the growth in the experiment on MOLT-4 leukemia and in the experiment on SR leukemia were 91.7% and 106%, respectively.

`CSc1nc2c(c(=O)[nH]1)C(c1ccc(Cl)cc1)C1=C(N2)/C(=C/c2ccc(Cl)cc2)CNC1` (stereo not drawn): the growth was 39.7% with SN12C renal; 16.8% in the experiment with UO-31 renal; 78.9% in the experiment with TK-10 renal; 72.5% with ACHN renal; 76.8% with CAKI-1 renal; 18.3% with A498 renal. In addition, the growth in the experiment with MOLT-4 leukemia was 18.7%; in the experiment on SR leukemia, -16.2% (active).

Take `O=C(Nc1cccc(C(F)(F)F)c1)Nc1ccc(OCc2nnc(-c3ccc(Cl)cc3)o2)c(F)c1`: the growth is 77.3% in the experiment with SN12C renal; 73.9% in the experiment on UO-31 renal; 81.3% in the experiment on TK-10 renal; 51.2% in the experiment with ACHN renal; 80.1% with CAKI-1 renal; 79% in the experiment with A498 renal. Moreover, the growth in the experiment with CCRF-CEM leukemia was 60.8%; in the experiment with MOLT-4 leukemia, 66.7%; in the experiment with SR leukemia, 66.3%.

Take `COc1ccc(-c2nnc(COc3ccc(NC(=O)Nc4cc(C(F)(F)F)cc(C(F)(F)F)c4)cc3F)o2)cc1`: the growth in the experiment with SN12C renal was 5.21% (active); in the experiment with UO-31 renal it was -4.7% (active); in the experiment with TK-10 renal it was 15.3%; in the experiment on ACHN renal, 11%; in the experiment on CAKI-1 renal, 12.3%; with A498 renal it was -1.78% (active). For the same molecule, the growth was 16.2% with CCRF-CEM leukemia, 8.94% (active) in the experiment on MOLT-4 leukemia and -13.2% (active) in the experiment with SR leukemia.

Turning to `CCOc1nc(-c2ccccc2)cc2c(O)c(-c3nnco3)[nH]c(=O)c12`, the growth in the experiment with SN12C renal is 47.2%; in the experiment with UO-31 renal it was 29.1%; in the experiment on TK-10 renal, 31.8%; in the experiment with ACHN renal, 52.3%; in the experiment with CAKI-1 renal it was 34.6%; with A498 renal it was 45.3%. Further, the growth was 15.7% in the experiment on CCRF-CEM leukemia, 30% in the experiment with MOLT-4 leukemia and 21.3% in the experiment on SR leukemia.

Take `Cc1cc(=O)n2n1-c1ccc(Cl)cc1NC(=O)C2`: the growth in the experiment with SN12C renal was 99.1%; in the experiment with UO-31 renal, 89.6%; with TK-10 renal, 117%; in the experiment with ACHN renal it was 104%; in the experiment with CAKI-1 renal, 88.4%; in the experiment on A498 renal, 119%. The growth with CCRF-CEM leukemia is 82.6%; in the experiment on MOLT-4 leukemia, 108%; in the experiment on SR leukemia, 110%.

Turning to `C[C@]12CC[C@@H]3c4ccc(O)c([N+](=O)[O-])c4CC[C@H]3[C@@H]1CC[C@@H]2NS(=O)(=O)c1ccc(C(F)(F)F)cc1`, the growth with SN12C renal is 17.8%; in the experiment on UO-31 renal, -90.1% (active); with TK-10 renal it was 46.5%; in the experiment on ACHN renal, 3% (active); in the experiment with A498 renal, 46.3%; in the experiment on CCRF-CEM leukemia, 18.3%. The figures for the growth in the experiment with MOLT-4 leukemia and in the experiment on SR leukemia were 3.51% (active) and -8.8% (active), respectively.

As to `O=C(Nc1cccc(-n2cc(-c3ccncc3)c(-c3ccc(O)c(Cl)c3)n2)c1)Nc1ccc(Cl)c(C(F)(F)F)c1`, the growth in the experiment on SN12C renal is 9.97% (active); in the experiment on UO-31 renal it was -18.9% (active); with TK-10 renal, -15% (active); in the experiment with ACHN renal it was 10.7%; in the experiment on CAKI-1 renal it was -30.9% (active); in the experiment with A498 renal, 37.6%. Besides, the growth in the experiment with CCRF-CEM leukemia is 1.32% (active); in the experiment on MOLT-4 leukemia, -20.6% (active); in the experiment on SR leukemia it was 3.22% (active).

Take `COc1cccc2c1O/C(=C\c1c([N+](=O)[O-])ncn1C)C2=O`: the growth in the experiment on SN12C renal is 104%; with UO-31 renal, 78.7%; in the experiment with TK-10 renal, 109%; with ACHN renal, 89%; with CAKI-1 renal, 92.8%; in the experiment on MOLT-4 leukemia, 85.3%. Further, in the experiment on SR leukemia, the growth was 62.8%.
